Experiment [1] in a line: qHTS assay to identify small molecule antagonists of the glucocorticoid receptor (GR) signaling pathway - cell viability counter screen (AID 720693; further: nearly all actives have a fitted effect of over 55% in size). (In general: qHTS replaces the single test concentration by a dilution series.)
Experiment [2] can be described thus: qHTS assay for identifying genotoxic compounds that show differential cytotoxicity against isogenic chicken DT40 cell lines with known DNA damage response pathways - wild type cell line (AID 743012). Further: nearly all actives have a fitted effect of over 60% in size. A digest of the protocol:
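Viability of DNA repair-proficient chicken DT40 cells was assessed by CellTiter-Glo luminescence following 40 h compound exposure at 37 C/5% CO2.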

The nature of experiment [3]: qHTS assay for identifying genotoxic compounds that show differential cytotoxicity against isogenic chicken DT40 cell lines with known DNA damage response pathways - Rev3 mutant cell line (AID 743014). Further: nearly all actives have a fitted effect of over 55% in size.
Experiment [4] is described as follows: qHTS assay for identifying genotoxic compounds that show differential cytotoxicity against isogenic chicken DT40 cell lines with known DNA damage response pathways - Rad54/Ku70 mutant cell line (AID 743015). Further: nearly all actives have a fitted effect of over 60% in size.
Experiment [5] is described as follows: qHTS assay to identify small molecule antagonists of the androgen receptor (AR) signaling pathway - cell viability counter screen (AID 743033; further: nearly all actives have a fitted effect of over 45% in size).
Experiment [6] can be described thus: qHTS assay to identify small molecule antagonists of the androgen receptor (AR) signaling pathway using the MDA cell line - cell viability counter screen (AID 743041; further: nearly all actives have a fitted effect of over 45% in size; further: potency means the concentration at half of the fitted maximal effect). In outline:
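Using the breast carcinoma line MDA-kb2 AR-luc, test chemicals were co-incubated with R1881 for 16 h; CellTiter-Fluor reagent, added at 15.5 h, provided a fluorescence measure of live cells.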

Experiment [7] in a line: qHTS assay to identify small molecule antagonists of the thyroid receptor (TR) signaling pathway - cell viability counter screen (AID 743064). Further: nearly all actives have a fitted effect of over 50% in size. A digest of the protocol:
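Counter screen for cytotoxicity: compound plus T3 (1 nM final) on GH3.TRE-Luc cells, 23.5 h at 37 °C, then fluorescence viability readout with CellTiter-Fluor.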

A short description of experiment [8]: qHTS assay to identify small molecule antagonists of the thyroid receptor (TR) signaling pathway (AID 743065). Further: series mostly up to about 70 µM; nearly all actives have a fitted effect of over 55% in size. A digest of the protocol:
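Antagonism measured as loss of luciferase signal in GH3 cells stably carrying a TRE-luciferase reporter, co-treated with compound and T3 (1 nM final) for 23.5 h at 37 C. Viability was read in the same well by CellTiter-Fluor.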

The test system of experiment [9] is thyroid hormone receptor (rat, GH3 cells). As to the kind of experiment: qHTS assay to identify small molecule agonists of the thyroid receptor (TR) signaling pathway (AID 743066; calls by dose curve).
Experiment [10] can be described thus: qHTS assay to identify small molecule antagonists of the estrogen receptor alpha (ER-alpha) signaling pathway - cell viability counter screen (AID 743074; calls by dose curve; further: nearly all actives have a fitted effect of over 45% in size).
Experiment [11] in a line: qHTS assay to identify small molecule antagonists of the estrogen receptor alpha (ER-alpha) signaling pathway using the BG1 cell line - cell viability counter screen (AID 743081).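 Further: compound given together with 17beta-estradiol as the ER stimulus; series mostly up to about 70 µM; nearly all actives have a fitted effect of over 45% in size.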
The next experiment addresses Aromatase (Homo sapiens) (UniProt P11511). As to the kind of experiment: qHTS assay to identify aromatase inhibitors (AID 743083). Further: series mostly up to about 70 µM; nearly all actives have a fitted effect of over 55% in size.
The nature of experiment [12]: qHTS assay to identify aromatase inhibitors - cell viability counter screen (AID 743084).
Experiment [13] has as its target Estrogen receptor (Homo sapiens) (UniProt P03372). Briefly: qHTS assay to identify small molecule antagonists of the estrogen receptor alpha (ER-alpha) signaling pathway (AID 743069; active means well fitted curve in the direction sought with a large enough effect in the signal ratio in the repeat runs, not every such curve was filed as active; the % refers to the signal ratio). In outline:
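Fluorescence intensity from a beta-lactamase FRET substrate served as the read-out. Cells: HEK293 with stably integrated ER-alpha-UAS-bla reporter. Agonist 17beta-estradiol was co-added with compounds; incubation 18 hr at 37C, substrate 2 hr at room temperature.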

The target is the same in experiment [14]. Briefly: qHTS assay to identify small molecule agonists of the estrogen receptor alpha (ER-alpha) signaling pathway (AID 743075; calls by dose curve).
Experiment [15] shares this target. Briefly: qHTS assay to identify small molecule agonists of the estrogen receptor alpha (ER-alpha) signaling pathway using the BG1 cell line (AID 743079). Further: nearly all actives have a fitted effect of over 20% in size.
Experiment [16] in a line: qHTS assay to identify small molecule antagonists of the estrogen receptor alpha (ER-alpha) signaling pathway using the BG1 cell line (AID 743080; calls by dose curve;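 further: BG1 cells stimulated with 17beta-estradiol alongside compound; series mostly up to about 70 µM; nearly all actives have a fitted effect of over 25% in size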). In outline:
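After 5 days in phenol-red-free 10% charcoal-stripped FBS medium, BG1-Luc-4E2 cells were seeded, left 24 h at 37 C, co-treated with compounds and 17beta-estradiol for 21.5 h, then assayed for viability and luciferase.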

Structures are written as SMILES. Records with an inconclusive call do not appear. Values without a mark were called inactive. The source made the active and inactive calls. Unless noted, the call rests on the fitted dose curve; in most records, active means well fitted curve in the direction sought with a large enough effect in the repeat runs; inconclusive means weak or mixed curves; inactive means no such curve, though single readings can be large; an effect the other way counts as inactive or inconclusive.

Chain of Estrogen receptor (Homo sapiens) (P03372 whole entry, looked up): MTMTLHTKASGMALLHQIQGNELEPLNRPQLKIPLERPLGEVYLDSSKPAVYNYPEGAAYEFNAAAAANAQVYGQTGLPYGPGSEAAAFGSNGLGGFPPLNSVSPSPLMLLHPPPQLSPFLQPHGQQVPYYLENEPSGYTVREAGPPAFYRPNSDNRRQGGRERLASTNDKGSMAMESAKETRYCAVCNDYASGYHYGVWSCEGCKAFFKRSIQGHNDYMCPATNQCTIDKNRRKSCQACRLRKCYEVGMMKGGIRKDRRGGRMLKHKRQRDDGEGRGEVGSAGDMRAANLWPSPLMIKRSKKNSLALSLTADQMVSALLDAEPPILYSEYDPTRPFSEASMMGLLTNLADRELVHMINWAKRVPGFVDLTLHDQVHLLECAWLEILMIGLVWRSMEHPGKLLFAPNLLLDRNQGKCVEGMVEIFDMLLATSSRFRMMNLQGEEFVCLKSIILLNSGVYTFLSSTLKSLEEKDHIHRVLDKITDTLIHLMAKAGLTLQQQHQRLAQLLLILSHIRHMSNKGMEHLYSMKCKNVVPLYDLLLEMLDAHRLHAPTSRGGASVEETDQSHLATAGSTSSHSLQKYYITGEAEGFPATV
Chain of Aromatase (Homo sapiens) (P11511 whole entry, looked up): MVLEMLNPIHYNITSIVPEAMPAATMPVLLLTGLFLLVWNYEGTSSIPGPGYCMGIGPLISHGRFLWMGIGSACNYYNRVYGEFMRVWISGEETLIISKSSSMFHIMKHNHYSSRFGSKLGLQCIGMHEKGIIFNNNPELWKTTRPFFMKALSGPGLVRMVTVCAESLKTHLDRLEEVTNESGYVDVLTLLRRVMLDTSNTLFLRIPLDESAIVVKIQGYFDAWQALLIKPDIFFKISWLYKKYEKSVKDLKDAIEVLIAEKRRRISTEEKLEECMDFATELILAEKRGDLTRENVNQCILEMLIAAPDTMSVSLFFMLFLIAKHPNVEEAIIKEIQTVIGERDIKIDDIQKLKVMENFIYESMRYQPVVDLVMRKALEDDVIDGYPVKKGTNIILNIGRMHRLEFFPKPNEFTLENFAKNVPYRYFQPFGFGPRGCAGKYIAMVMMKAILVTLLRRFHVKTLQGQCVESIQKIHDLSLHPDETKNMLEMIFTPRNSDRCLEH

For `CC(C)C(=O)OC(=O)C(C)C`, the outcome in experiment [1], in [5], in experiment [9] and in experiment [11] was inactive. Moreover, the Potency result in experiment [2], in experiment [3], in experiment [4], in [6], in experiment [7] and in experiment [8] was “inactive” each time. Besides, in [10], the Potency result is “inactive”.

`CC(C)[C@H]1CC[C@@H](C)CC1=O`: the result (in [1]; in [5]; in experiment [11]; with Aromatase (Homo sapiens)) was inactive. The Potency entry in [2], in experiment [3], in experiment [4], in [6], in experiment [7] and in experiment [10] was “inactive” in each case. Moreover, the Potency entry in [12] was “inactive”.

As to `CO[C@@]1(NC(=O)C(C(=O)O)c2ccc(O)cc2)C(=O)N2C(C(=O)O)=C(CSc3nnnn3C)CO[C@@H]21` (stereo not given in full), the call (in [1]; in experiment [5]; in the experiment with Aromatase (Homo sapiens)) was inactive. The Potency result in experiment [2], in experiment [3], in [4], in experiment [6], in [7] and in experiment [13] was “inactive” each time. Further, the Potency result in experiment [10], in [14], in [15], in experiment [16] and in experiment [12] was “inactive” throughout.

For `C[N+]1(C)[C@@H]2CC(OC(=O)[C@H](CO)c3ccccc3)C[C@H]1[C@@H]1O[C@@H]12` (stereo not given in full), the molecule was called inactive (in experiment [1]; in [5]; in experiment [9]; in [11]; in the experiment with Aromatase (Homo sapiens)). Besides, the Potency entry in experiment [2], in experiment [3], in experiment [4], in experiment [6], in experiment [13] and in experiment [10] was “inactive” each time. The Potency result in experiment [14], in experiment [15], in [16] and in [12] was “inactive” each time.

Regarding `COc1ccccc1OCC1CNC(=O)O1` (stereo not given), the outcome (in [1]; in [5]; in experiment [9]; in [11]; in the experiment with Aromatase (Homo sapiens)) was inactive. Moreover, the Potency result in experiment [2], in [3], in [4], in [7], in experiment [8] and in experiment [10] was “inactive” in each case. The Potency result in experiment [12] was “inactive”.

As for `CC1OC1C1CCC2(C)OC2C1` (stereo not given), the result (in experiment [1]; in experiment [5]; in experiment [9]; in experiment [11]; with Aromatase (Homo sapiens)) was inactive. The Potency entry in experiment [2], in experiment [3], in experiment [4], in experiment [6], in [8] and in experiment [13] was “inactive” throughout. In addition, the Potency result in experiment [10], in experiment [14], in [15], in experiment [16] and in experiment [12] was “inactive” in each case.

With `CCOCC(C)O` (stereo not given), the outcome (in experiment [1]; in [5]; in experiment [11]; with Aromatase (Homo sapiens)) was inactive. Besides, the Potency result in [2], in experiment [3], in experiment [4], in experiment [6], in [7] and in experiment [13] was “inactive” each time. Further, the Potency entry in experiment [10], in [14], in [15], in [16] and in [12] was “inactive” in each case.

Take `CCN(CC#N)c1cccc(C)c1`: the molecule was classed as inactive (in [1]; in [11]; with Aromatase (Homo sapiens)). Besides, the Potency entry in [2], in [3], in experiment [4], in [6], in experiment [7] and in experiment [13] was “inactive” in each case. Besides, the Potency entry in experiment [10], in experiment [14], in experiment [15], in experiment [16] and in experiment [12] was “inactive” in each case.

Turning to `C[C@H]1[C@H](NC(=O)/C(=N/OC(C)(C)C(=O)O)c2csc(N)n2)C(=O)N1S(=O)(=O)O` (stereo in doubt), the result (in experiment [1]; in experiment [5]; in [11]; with Aromatase (Homo sapiens)) was inactive. The Potency entry in experiment [2], in experiment [3], in experiment [4], in [6], in experiment [10] and in [12] was “inactive” in each case.

With `C[C@@H]1CCC[C@H](C)N1`, the call (in experiment [1]; in [5]; in experiment [9]; in experiment [11]; in the experiment with Aromatase (Homo sapiens)) was inactive. The Potency result in experiment [2], in experiment [3], in experiment [4], in [6], in experiment [8] and in experiment [12] was “inactive” each time.

Take `NCCCC[C@H](N[C@@H](CCc1ccccc1)C(=O)O)C(=O)N1CCC[C@H]1C(=O)O`: the call (in [1]; in experiment [5]; in [11]; in the experiment with Aromatase (Homo sapiens)) was inactive. The Potency result in [2], in experiment [3], in experiment [4], in experiment [6], in [10] and in experiment [12] was “inactive” in each case.

On to `CC1=NN(c2cc(S(=O)(=O)O)ccc2Cl)C(=O)C1N=Nc1ccccc1` (stereo not given), for which the call (in [1]; in experiment [5]; in experiment [9]; in the experiment with Aromatase (Homo sapiens)) was inactive. Moreover, the Potency entry in experiment [2], in experiment [3], in [4], in [8], in experiment [13] and in [10] was “inactive” in each case. Besides, the Potency result in [14] and in experiment [15] was “inactive” in each case. Also, the Potency in experiment [6] was 61.1 µM (active).

Regarding `CC1=NS(=O)(=O)c2cc(Cl)ccc2N1`, the molecule was classed as inactive (in experiment [1]; in [5]; in [11]; in the experiment with Aromatase (Homo sapiens)). Moreover, the Potency entry in experiment [2], in experiment [3], in experiment [4], in experiment [6], in experiment [13] and in experiment [14] was “inactive” each time. Also, the Potency entry in experiment [15], in [16] and in [12] was “inactive” throughout.

The values are drawn from PubChem BioAssay (Tox21).
